The list is not random: actives were taken first. Their share in the collection is about 19%.
DT40 TDP1 CPT: qHTS for Inhibitors of human tyrosyl-DNA phosphodiesterase 1 (TDP1): qHTS in cells in presence of CPT; Potency, µM (titrated, usually from 46.2 µM), most hits filed as inhibitors; chicken DT40 Tdp1-/-;hTDP1 cells + 20 nM CPT, ATP luminescence, 48 h; 420,000 compounds, 12% hits; also: nearly all actives have a fitted effect of over 55% in size
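Chicken DT40 Tdp1-/- cells stably complemented with human TDP1 were seeded at 400 cells/well in medium containing 20 nM camptothecin, exposed to pin-transferred compounds, and grown at 37 °C for at least 48 hr. Viability was read as ATP luminescence.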
TDP1 cell noCPT: qHTS for Inhibitors of human tyrosyl-DNA phosphodiesterase 1 (TDP1): qHTS in cells in absence of CPT; Potency, µM (titrated, usually from 46.2 µM), usual class: inhibitors; AID 686978, 2013; 420,000 compounds, 15% hits; DT40 Tdp1-/- hTDP1 cells, no CPT, ATP luminescence, 48 h; also: nearly all actives have a fitted effect of over 55% in size
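Luminescent ATP content (CellTiter-Glo) served as the growth readout. Knockout chicken DT40 cells expressing human TDP1 were exposed to compounds without camptothecin for a minimum 48 hr at 37 °C.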
Gal4-VP16 FLuc: VP16 counterscreen qHTS for inhibitors of ROR gamma transcriptional activity | Drosophila S2 Gal4-VP16 UAS-luciferase, luminescence, 20 h | Potency, µM (series often up to 53.6 µM), actives largely listed as inhibitors | 310,000 compounds, 3.5% hits | AID 2546, 2010;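 also: Gal4-VP16 expression switched on by copper sulfate through the metallothionein promoter; nearly all actives have a fitted effect of over 50% in size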
RORg inh: qHTS for inhibitors of ROR gamma transcriptional activity. Nuclear receptor ROR-gamma (Mus musculus), P51450. Drosophila S2 Gal4-RORgamma UAS-luciferase reporter, 20 h. Potency, µM (series often up to 53.6 µM), most hits filed as inhibitors. 310,000 compounds, 5.4% hits; also: nearly all actives have a fitted effect of over 60% in size
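In this cell-based reporter format, copper sulfate (700 uM final) drives Gal4–ROR gamma fusion expression from a metallothionein promoter in Drosophila Schneider cells; compounds preincubated 1 hr, reporter read after 20 hr at ambient temperature.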
TDP1 inh: qHTS Assay for Inhibitors of Tyrosyl-DNA Phosphodiesterase (TDP1). 350,000 compounds, 0.28% hits. Potency, µM (doses to about 130 µM), actives largely listed as inhibitors. recombinant TDP1, AlphaScreen DNA substrate cleavage. AID 485290, 2010. Tyrosyl-DNA phosphodiesterase 1 (Homo sapiens), Q9NUW8; also: nearly all actives have a fitted effect of over 40% in size
Target sequence (Q9NUW8 whole entry, looked up): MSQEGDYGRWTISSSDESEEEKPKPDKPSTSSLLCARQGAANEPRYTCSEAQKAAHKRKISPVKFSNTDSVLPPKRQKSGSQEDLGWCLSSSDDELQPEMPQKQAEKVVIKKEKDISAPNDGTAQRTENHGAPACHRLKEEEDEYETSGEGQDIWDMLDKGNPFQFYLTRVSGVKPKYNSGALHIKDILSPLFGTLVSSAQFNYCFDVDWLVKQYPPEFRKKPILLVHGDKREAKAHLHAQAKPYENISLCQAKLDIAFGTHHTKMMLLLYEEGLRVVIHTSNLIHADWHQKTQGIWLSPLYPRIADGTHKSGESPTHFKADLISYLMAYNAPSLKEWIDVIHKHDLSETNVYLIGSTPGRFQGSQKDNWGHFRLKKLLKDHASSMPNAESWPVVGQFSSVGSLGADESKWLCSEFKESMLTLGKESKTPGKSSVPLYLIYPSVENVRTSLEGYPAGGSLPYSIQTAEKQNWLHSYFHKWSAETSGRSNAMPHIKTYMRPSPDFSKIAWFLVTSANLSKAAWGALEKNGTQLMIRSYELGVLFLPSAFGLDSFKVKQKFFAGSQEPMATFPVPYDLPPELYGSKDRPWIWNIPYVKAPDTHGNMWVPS
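Tdp1 1 nM final; 15 min RT w/ cpd; substrate 15 nM, 5 min; beads 10 ug/ml, 10 min; AlphaScreen read. Neg ctrl: no enzyme.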
Each line names hits and unclear results; the compound was inactive in the other large screens; ! = not active in a repeat. Calls follow the shape of the dose curve; as a rule, active = well fitted curve in the direction sought with a large enough effect; inconclusive = small, poorly fitted or top-dose-only effect, or another doubt; inactive = no such curve, though single readings can be large; an effect the other way counts as inactive or inconclusive.

CC1Cc2ccccc2N1C(=O)CCNS(=O)(=O)c1ccc2c(c1)CCC(=O)N2 (stereo not given)	none
Cc1onc(-c2c(F)cccc2Cl)c1C(=O)NC1CCCCCC1	DT40 TDP1 CPT inconclusive, TDP1 cell noCPT 29µM (no result: TDP1 inh)
CC(=O)c1c[nH]c(C(=O)NCC2CCCO2)c1 (stereo not given)	none
Cc1c(C(=O)OC2CCCCCC2)[nH]c2c1C(=O)CC(c1ccccc1)C2 (stereo not given)	DT40 TDP1 CPT 3.26µM, TDP1 cell noCPT 3.66µM (no result: Gal4-VP16 FLuc, RORg inh)
COc1cccc(Cn2nc3c4cc(F)ccc4n(Cc4ccc(F)cc4)cc-3c2=O)c1	TDP1 cell noCPT inconclusive (no result: TDP1 inh)
CCN(CC)C(=O)c1ccc2c(=O)n(Cc3cccc(Br)c3)c(=S)[nH]c2c1	DT40 TDP1 CPT 23µM, TDP1 cell noCPT 15µM, Gal4-VP16 FLuc 13µM, RORg inh 7.1µM (no result: TDP1 inh)
Cc1cccc(CN2CCN(c3ccccn3)CC2)c1	none (no result: Gal4-VP16 FLuc, RORg inh, TDP1 inh)
CN(C)CCNS(=O)(=O)c1ccc(N2CCN(c3ccc(F)cc3)CC2)c([N+](=O)[O-])c1	DT40 TDP1 CPT 13µM, TDP1 cell noCPT 13µM
COc1ccc(CCC(=O)NNC(=S)NCc2ccc(F)cc2)cc1	TDP1 cell noCPT inconclusive, RORg inh 7.9µM
CCOC(=O)CSc1nc(-c2ccccc2)cc(C(F)(F)F)c1C#N	none (no result: Gal4-VP16 FLuc, RORg inh, TDP1 inh)
Cc1ccc(N/C=C(\C2OC(=O)c3ccccc32)[N+](=O)[O-])c(C)c1 (stereo not given)	Gal4-VP16 FLuc inconclusive, RORg inh inconclusive
O=C(c1ccc(F)cc1)N1c2nc(-c3ccco3)nn2C2(CCCCC2)[C@@H]2CCCC[C@@H]21	DT40 TDP1 CPT inconclusive, TDP1 cell noCPT 23.1µM (no result: Gal4-VP16 FLuc, RORg inh)
O=C1C=CC(=C(c2ccc(O)cc2)c2ccc(O)cc2)C=C1	DT40 TDP1 CPT 9.2µM, TDP1 cell noCPT 2.3µM, Gal4-VP16 FLuc inconclusive, RORg inh inconclusive
CC(C)c1ccc(O)c(NC(=S)NC(=O)CCc2ccccc2)c1	RORg inh 13µM
Cc1c(C)n(C)c2ccc(C(=O)NCCc3ccc(Cl)cc3)cc12	DT40 TDP1 CPT 18µM, TDP1 cell noCPT inconclusive (no result: Gal4-VP16 FLuc, RORg inh)
CCOc1ccc(CCNC(=O)Cn2c(-c3cccs3)cc3ccccc32)cc1OCC	DT40 TDP1 CPT inconclusive, TDP1 cell noCPT inconclusive (no result: Gal4-VP16 FLuc, RORg inh)
Cc1ccc2c(c1)C(=O)N1[C@H]3c4cc(Br)ccc4OC[C@@H]3[C@H](c3ccccc3)[C@]1(C)C(=O)N2	DT40 TDP1 CPT 23.1µM, TDP1 cell noCPT 23.1µM (no result: Gal4-VP16 FLuc, RORg inh)
CCOc1ccccc1C1CC(=O)NC(C)=C1C(=O)OC1CCCCCC1 (stereo not given)	DT40 TDP1 CPT 21µM, TDP1 cell noCPT 16µM (no result: Gal4-VP16 FLuc, RORg inh)
O=C(NCCCn1ccnc1)c1nn2c(C(F)(F)F)cc(-c3ccc(Br)cc3)nc2c1Cl	DT40 TDP1 CPT 23µM, TDP1 cell noCPT 16µM, Gal4-VP16 FLuc inconclusive, RORg inh inconclusive
CCOc1ccc(NC(=O)CCCN2C(=S)NC(C)(C)CC2C)cc1 (stereo not given)	Gal4-VP16 FLuc inconclusive, RORg inh inconclusive
CSc1ncccc1C(=O)OCC(=O)N1CC(=O)Nc2ccccc21	none (no result: Gal4-VP16 FLuc, RORg inh)
C=CCc1ccccc1OCC(O)CN1CCN(CCN2C(=O)c3cccc4cccc(c34)C2=O)CC1 (stereo not given)	DT40 TDP1 CPT inconclusive, TDP1 cell noCPT inconclusive, Gal4-VP16 FLuc 11µM
CC[C@]12c3[nH]c4ccc(OC)cc4c3CCN1C(=O)C(CC(=O)NCC13CC4CC(CC(C4)C1)C3)C[C@@H]2C(=O)N1CCN(C(=O)c2ccco2)CC1 (stereo not given in full)	DT40 TDP1 CPT 12µM, TDP1 cell noCPT 8.2µM (no result: Gal4-VP16 FLuc, RORg inh)

From PubChem BioAssay
